DT40 TDP1 CPT = growth inhibition of DT40 Tdp1-/-;hTDP1 cells with camptothecin (screen for TDP1 inhibitors) | 420,000 compounds, 12% hits | chicken DT40 Tdp1-/-;hTDP1 cells + 20 nM CPT, ATP luminescence, 48 h | AID 686979 | Potency, µM (top dose mostly 46.2 µM), most hits filed as inhibitors; further: nearly all actives have a fitted effect of over 55% in size
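Cell growth measured by CellTiter-Glo luminescence after a minimum 48 h, 37 C compound exposure with 20 nM CPT in Tdp1-knockout DT40 cells stably expressing hTDP1, seeded 400/well; qHTS titration format.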
TGFb SMAD3 inh = blocks TGF-b signaling; 410,000 compounds, 1.2% hits; HepG2 CAGA-GFP TGF-b/SMAD3 reporter, GFP fluorescence, 18 h; TGF-beta stimulated, 500 pg/mL final; Potency, µM (top dose mostly 46.1 µM), actives largely listed as inhibitors; further: nearly all actives have a fitted effect of over 65% in size
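Per well, imaged GFP fluorescence of HEPG2 CAGA-GFP cells gives the signal; cells get compound, then TGF-beta (500 pg/mL final), 18 h at 37 degrees C; %Activity versus -TGF-beta and +DMSO controls.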
HepG2 tox = kills HepG2 cells in TGF-b inhibitor counter-screen. HepG2 CAGA-GFP viability, ATP luminescence, 18 h. Potency, µM (doses to about 46.1 µM), actives largely listed as cytotoxic. 410,000 compounds, 0.76% hits
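HepG2 CAGA-GFP cells (1000/well, DMEM with 1% FBS) received compound, then TGF-beta at 500 pg/mL final, and were incubated 18 hours at 37 degrees C. Viability was read by CellTiter-Glo luminescence. Media-only wells were set as complete cell-killing and DMSO as no toxicity.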
DT40 TDP1 no CPT = qHTS for Inhibitors of human tyrosyl-DNA phosphodiesterase 1 (TDP1): qHTS in cells in absence of CPT; DT40 Tdp1-/- hTDP1 cells, no CPT, ATP luminescence, 48 h; Potency, µM (doses to about 46.2 µM), usual class: inhibitors; 420,000 compounds, 15% hits; AID 686978, 2013; further: nearly all actives have a fitted effect of over 55% in size
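A cellular qHTS used chicken DT40 cells lacking endogenous Tdp1 but carrying stably transfected human TDP1. Compounds were applied without camptothecin, and cell growth kinetics were judged by ATP-dependent luminescence after ≥48 hr.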
HT1080NT lethal = kills 2HG-producing HT-1080-NT fibrosarcoma cells. Potency, µM (highest dose often 46.1 µM), usual class: cytotoxic. HT-1080-NT fibrosarcoma viability, CellTiter-Glo ATP luminescence, 48 h. 360,000 compounds, 1.6% hits;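 further: NT is the 2HG producing partner of a matched IDH1 knockdown line; nearly all actives have a fitted effect of over 55% in size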
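Viability by CellTiter-Glo luminescence after 48 h compound exposure at 37C of HT-1080-NT cells (750/well, RPMI, 5% FBS). % activity scaled between DMSO wells and medium-only wells, then curve-fitted and categorized by curve class.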
HT1080 IDH1KD tx = kills HT-1080 cells with IDH1 knockdown; HT-1080 IDH1 knockdown viability, ATP luminescence, 48 h; Potency, µM (highest dose often 46.1 µM), most hits filed as cytotoxic; 360,000 compounds, 2% hits; AID 686971
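% activity derives from luminescence (CellTiter-Glo), normalised to DMSO and no-cell wells. HT-1080-IDH1KD cells, 750/well, had 48 h compound exposure at 37 °C.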
Numbers stand for hits; - = inactive; ? = inconclusive; . = no result given; ! = a repeat was not active; [ ] = another dose, or the depositor's remark. A selection: hits, their analogues and other compounds. The true share with any hit is near 17%. The call rests on the fitted dose curve; in most records, active means well fitted curve in the direction sought with a large enough effect; inconclusive means small, poorly fitted or top-dose-only effect, or another doubt; inactive means no such curve, though single readings can be large; an effect the other way counts as inactive or inconclusive.

SMILES | DT40 TDP1 CPT | TGFb SMAD3 inh | HepG2 tox | DT40 TDP1 no CPT | HT1080NT lethal | HT1080 IDH1KD tx
Cc1cc(-c2ccccc2)nc(N/N=C/c2ccco2)n1 | 29.1µM | - | - | ? | ? | ?
CC(C)CC[n+]1ccccc1/C=C/c1ccc(N(C)C)cc1 | 0.0184µM | - | - | 0.0259µM | ? | 23.1µM
COc1ccc(C(CNC(=O)c2cccc(S(=O)(=O)N3CCc4ccccc43)c2)N(C)C)cc1 (stereo unspecified) | ? | - | - | 10µM | - | -
CCn1cc(C(=O)Nc2cccc(NC(C)=O)c2)c2cc(OC)c(OC)cc2c1=O | - | - | - | ? | - | -
Cc1ccc(SCCN2CCN(C)CC2)cc1 | - | - | - | - | - | -
COCCOC(=O)c1c(C)n(C)c2ccc(OC(=O)c3c(OC)cccc3OC)cc12 | ? | - | - | 16µM | - | -
O=C(c1cccnc1)N1N=C(c2cccs2)CC1c1ccc(F)cc1 (stereo unspecified) | - | ? | - | - | - | -
O=C(CN1C(=O)NC2(CCCC2)C1=O)Nc1nc(-c2ccc(F)c(F)c2)cs1 | 12µM | - | - | ? | - | -
FC(F)(F)c1ccccc1-c1nc(NCc2cccnc2)c2ccccc2n1 | - | . | . | - | . | .
O=C(Nc1nc(-c2ccc(Cl)cc2)cs1)NC1CCCCC1 | ? | 11µM | - | ? | - | ?
CC1CN(C(=O)CCc2ccccc2)C(C)CN1C(=O)CCc1ccccc1 (stereo unspecified) | ? | - | - | 23µM | - | -
CC1C(=O)Nc2ccccc2N1C(=O)c1ccc(F)cc1 (stereo unspecified) | - | - | - | - | - | -
O=C1C2=C(c3ccccc31)[N+](=O)C1CCCCC1N2[O-] (stereo unspecified) | 23µM | - | - | 15µM | - | -
Cc1ccc2cc(CN(Cc3ccco3)Cc3nnnn3Cc3ccco3)c(=O)[nH]c2c1 | ? | - | - | 11µM | . | .
CCOc1ccc(CNC(=O)CSc2nnc(C)c3c(C)n(-c4ccccc4)nc23)cc1 | ? | ? | - | ? | . | .
CCCCCCC1CC(/C(C)=N\NC(N)=O)OC1=O (stereo unspecified) | - | - | - | - | - | -
COc1ccccc1-c1nc(SCC(=O)NCc2ccc(C)cc2)c2c(=O)n(C)c(=O)n(C)c2n1 | - | - | - | - | . | .
NC(=O)C1CCN(C(=O)COCc2cc(-c3ccc4c(c3)OCO4)on2)CC1 | - | - | - | - | - | -
Cc1ccc(OCCCC(=O)Nc2ccc(N3CCOCC3)cc2)c(C)c1 | - | - | - | - | ? | -
COc1ccc(-c2cc3nc(C)c(CCC(=O)NCc4ccccc4Cl)c(C)n3n2)c(OC)c1 | 18µM | - | - | 13µM | . | .
CN1OC[C@@H]2CN(S(=O)(=O)c3cc(Cl)cc(Cl)c3)[C@H](c3ccc(-c4ccc(C#N)cc4)cc3)C[C@@H]21 | ? | - | - | 20.6µM | - | -
COc1ccc(C(=O)N/N=C/c2ccc(OC)c(CN3CCN(c4ccc(F)cc4)CC3)c2)cc1 | ? | - | - | ? | - | -
CC(=O)Nc1nc(C)c(-c2csc(Nc3cccc(C(C)=O)c3)n2)s1 | 3.3µM | ? | - | 5.2µM | ? | -
O=C(N/C(=C/c1ccc(Cl)cc1)c1nc2ccccc2[nH]1)c1ccco1 | ? | ? | - | - | - | -
COc1ccc(Br)cc1CN1CCCC(C(=O)N2CCCCCC2)C1 (stereo unspecified) | ? | ? | - | 23.1µM | - | -
SMILES | DT40 TDP1 CPT | TGFb SMAD3 inh | HepG2 tox | DT40 TDP1 no CPT | HT1080NT lethal | HT1080 IDH1KD tx
CCN1C(=O)/C(=C/C=C2/CCCN2C)OC1=S | ? | - | - | 5.2µM | - | -
COc1ccccc1-n1c(SCC(=O)N2CCOCC2)nc2ccccc2c1=O | - | - | - | - | - | -
Cc1ccsc1C(=O)N1CC(=O)Nc2ccccc21 | ? | - | - | 23µM | ? | 18µM
CSc1cccc(NC(=O)CN2C(=O)COc3ccc(Cl)cc32)c1 | ? | - | - | 21µM | . | .
O=C(/C=C/[C@H]1O[C@@H](n2ccc(=O)[nH]c2=O)[C@H](O)[C@@H]1O)NCC1CCCO1 (stereo partly specified) | - | - | - | - | - | -
Cc1ccccc1Nc1nc(Nc2ccccc2C)nc(SC2=NCCS2)n1 | 23µM | ? | - | 21µM | ? | ?
OC[C@H]1O[C@@H](n2cnc3c(=S)nc[nH]c32)[C@H](O)[C@@H]1O | 12µM | . | . | 11µM | . | .
COC(=O)C1CCN(S(=O)(=O)c2ccc(NC(C)=O)cc2)CC1 | - | - | - | - | - | -
COc1ccc(NCc2ccc3c(c2)OCO3)cc1Cl | - | - | - | - | - | -[9.24 µM]
CC(=O)Nc1ccc(OS(=O)(=O)c2ccc([N+](=O)[O-])cc2)cc1 | 18µM | ? | - | 16µM | - | -
Cc1coc2cc3oc(=O)c(CCC(=O)NCc4ccc(Cl)cc4)c(C)c3cc12 | 10.3µM | - | - | 25.9µM | . | .
O=C(NCc1ccccc1)C(c1ccccc1)n1c(=O)c(-c2cc3ccccc3[nH]2)nc2ccccc21 (stereo unspecified) | ? | . | . | 20.6µM | ? | ?
COc1ccccc1C(=O)Nc1ccc(Cc2ccncc2)cc1 | ? | ? | - | 21µM | - | -
CCCCn1nnnc1C(c1cc2ccccc2o1)N(CCN(C)C)Cc1ccccc1 (stereo unspecified) | 26µM | . | . | 16µM | 18µM | 21µM
O=C(CSc1nc(=O)n(CCCN2CCOCC2)c2c1CCCC2)Nc1ccc(F)cc1 | - | - | - | - | - | -
CCOC(=O)C(CC(=O)O)=C(c1ccccc1)c1ccccc1 | - | - | - | - | - | -
COc1ccc(C(CC(=O)Nc2cc([N+](=O)[O-])ccc2OC)c2ccccc2)cc1 (stereo unspecified) | 16µM | - | - | ? | - | -
Cn1cc(-c2nc3cnc(N4CCOCC4)nc3n(C3CC3)c2=O)c2ccccc21 | - | . | . | - | . | .
C/C(=N\N=C(N)N)c1cccc(Cl)c1 | 16µM | - | - | 8.2µM | ? | ?
Cc1ccccc1N1CCN(C2CCCN(C(=O)c3ccsc3)C2)CC1 (stereo unspecified) | ? | - | - | ? | - | -
COCc1ccc2oc(C(=O)O)cc2c1 | 12µM | - | - | 23µM | - | -
